# Assay results as given in PubChem BioAssay (Tox21).
# Activity calls are given as the source filed them. The call rests on the fitted dose curve; in most records, active means well fitted curve in the direction sought with a large enough effect in the repeat runs; inconclusive means weak or mixed curves; inactive means flat fitted curve, though single readings scatter.
# Assay: qHTS assay to test for compound auto fluorescence at 460 nm (blue) in HepG2 cells (AID 720687)
# Conditions: autofluorescence 405/460 nm, 1 h; series mostly up to 91.3 µM; fluorescence, % of fluorescent control: at the top concentration
# How it was run: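 HepG2 cells in MEM with 10% FBS, attached overnight at 37 C, were exposed to compound or DMSO for 1 hr at 37 C, 5% CO2. Blue fluorescence was read at 405/460 nm, with triamterene as reference fluorophore.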
# On the % scale 0 is the no-effect control and ±100 the full control effect.
Compound,"fluorescence, % of fluorescent control",outcome
C=C(C)[C@@H]1CC=C(C)CC1,-0.0232% (inactive),
COS(=O)(=O)O,0.0337% (inactive),
O=NN(CCCl)C(=O)NC1CCCCC1,-0.0902% [at 46 µM] (inactive),
CCCCCCCCCCCCCBr,-0.0246% (inactive),
CC1(C)[C@H]2CC[C@](C)(C2)[C@H]1O,-0.1% [at 95.7 µM] (inactive),
C[C@H]1[C@@H](c2ccccc2)NC(=O)N1C,-0.0759% (inactive),
O=S(=O)(O)c1ccc2c(N=Nc3ccc(S(=O)(=O)O)c4ccccc34)c(O)c(S(=O)(=O)O)cc2c1,,inactive
CCO[Si](CC)(OCC)OCC,-0.0421% (inactive),
C[C@@H](O)C(=O)O,0.0536% [at 95.7 µM] (inactive),
O=C(O)CONC(=O)c1ccccc1,-0.156% (inactive),
O=C=NCC1CCCC(CN=C=O)C1 (centres undefined),-0.0353% (inactive),
O=C(O)[C@H](O)c1ccccc1,-0.12% [at 46 µM] (inactive),
c1ccc2c(CC3=NCCN3)cccc2c1,,inactive
CN1CCOC(c2ccccc2)c2ccccc2C1 (centres undefined),0.0046% [at 18.6 µM] (inactive),
CC(C)OC(=O)OCOP(=O)(CO[C@H](C)Cn1cnc2c(N)ncnc21)OCOC(=O)OC(C)C,,inactive
C=CC(=O)CCCCC,-0.0644% [at 95.7 µM] (inactive),
COC(=O)c1cccc(Cl)c1,0.403% (inactive),

Compound,"fluorescence, % of fluorescent control",outcome
Cn1nnc2c(C(N)=O)ncn2c1=O,0.121% [at 46 µM] (inactive),
N#Cc1cscn1,-0.0032% (inactive),
Cn1c(=O)c2c(ncn2CCO)n(C)c1=O,0.026% [at 46 µM] (inactive),
NCc1ccc(S(N)(=O)=O)cc1,0.0103% [at 18.6 µM] (inactive),
CCCCCCC1(C)CCC(=O)O1 (centres undefined),-0.236% (inactive),
Cc1cc(-c2ccccc2)nnc1NCCN1CCOCC1,0.101% [at 46 µM] (inactive),
O=C(O)CSCC(=O)NC1CCSC1=O (centres undefined),0.014% [at 46 µM] (inactive),
CC(C)(CO)C(O)C(=O)NCCCO (centres undefined),-0.0105% (inactive),
C=CC(=O)OCC1CCCO1 (centres undefined),-0.0235% (inactive),
CCOc1cccc(N)c1,0.0143% (inactive),
CC(C)=CCC/C(C)=C/COC=O,-0.0372% (inactive),
CO[Si](CCCn1c(=O)n(CCC[Si](OC)(OC)OC)c(=O)n(CCC[Si](OC)(OC)OC)c1=O)(OC)OC,0.0213% (inactive),
C[C@]12CCC(=O)C=C1CC[C@H]1[C@@H]3CC[C@](O)(C(=O)CO)[C@@]3(C)C[C@H](O)[C@@]12F,,inactive
CC/C(C)=N\O[Si](C)(O/N=C(\C)CC)O/N=C(\C)CC,0.0619% [at 95.7 µM] (inactive),
C=Cc1ccc(C(C)(C)C)cc1,-0.0387% (inactive),
CC(C)[C@H]1CC[C@H](C)C[C@@H]1O,-0.0554% [at 95.7 µM] (inactive),
CC(=O)C(C)O (centres undefined),-0.0387% (inactive),
